Where a name gives a salt, the structure may show the parent alone. ± gives the standard deviation of the averaged measurements.
What was measured:
[1] = system: Saccharomyces cerevisiae BY4741 SeMeCo community; experiment: mean cell size (pixel area) (pixels); higher = larger cells; conditions: 10 µM; 24 h; SM minimal medium
Procedure, shortened: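 A fluorescent Saccharomyces cerevisiae BY4741 community carrying four plasmids was used, with each plasmid complementing one auxotrophy and bearing a fluorescent marker. An overnight preculture at OD600 = 1.0 was diluted to OD600 = 0.3, and 70 µl went into 384-well plates acoustically predosed with drug (final 10 µM) in SM medium for 24 h. After paraformaldehyde fixation, cells were imaged by automated confocal microscopy and analysed in Harmony, giving the mean cell pixel area per well. Each value is the average of 3 replicates. Same SeMeCo high-content imaging drug screen: Selleck FDA-approved drugs at 10 µM, 24 h in SM medium, 384-well plates, 3 replicates.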

[2] = system: Saccharomyces cerevisiae BY4741 SeMeCo community; experiment: z-score of prototroph abundance vs DMSO median; higher = larger share of this subpopulation than in DMSO controls; conditions: 10 µM; 24 h; SM minimal medium; subpopulation (auxotrophy): Prototroph
Procedure, shortened: (§1)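 Scoring was based on each subpopulation's abundance, expressed as a z-score against the vehicle-well median. A Saccharomyces cerevisiae BY4741 community with four plasmids, each restoring one auxotrophy and encoding a distinct fluorescent protein, was pre-grown overnight to OD600 1.0, diluted to 0.3, and added at 70 µl to 384-well plates acoustically predosed with library drugs (10 µM final). It then grew 24 h in minimal SM medium before paraformaldehyde fixation and automated confocal microscopy, with single-auxotroph fluorescent strains setting thresholds and autofluorescence correction.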

[3] = system: Saccharomyces cerevisiae BY4741 SeMeCo community; experiment: z-score of subpopulation abundance vs DMSO median, subpopulation auxotrophic for M; higher = larger share of this subpopulation than in DMSO controls; conditions: 10 µM; 24 h; SM minimal medium; subpopulation (auxotrophy): M
Procedure, shortened: as §1

[4] = system: Saccharomyces cerevisiae BY4741 SeMeCo community; experiment: z-score of subpopulation abundance vs DMSO median, subpopulation auxotrophic for L; higher = larger share of this subpopulation than in DMSO controls; conditions: 10 µM; 24 h; SM minimal medium; subpopulation (auxotrophy): L
Procedure, shortened: as §1

[5] = system: Saccharomyces cerevisiae BY4741 SeMeCo community; experiment: z-score of subpopulation abundance vs DMSO median, subpopulation auxotrophic for U; higher = larger share of this subpopulation than in DMSO controls; conditions: 10 µM; 24 h; SM minimal medium; subpopulation (auxotrophy): U
Procedure, shortened: as §1

[6] = system: Saccharomyces cerevisiae BY4741 SeMeCo community; experiment: z-score of subpopulation abundance vs DMSO median, subpopulation auxotrophic for H; higher = larger share of this subpopulation than in DMSO controls; conditions: 10 µM; 24 h; SM minimal medium; subpopulation (auxotrophy): H
Procedure, shortened: as §1

[7] = system: Saccharomyces cerevisiae BY4741 SeMeCo community; experiment: z-score of subpopulation abundance vs DMSO median, subpopulation auxotrophic for LU; higher = larger share of this subpopulation than in DMSO controls; conditions: 10 µM; 24 h; SM minimal medium; subpopulation (auxotrophy): LU
Procedure, shortened: as §1

[8] = system: Saccharomyces cerevisiae BY4741 SeMeCo community; experiment: z-score of subpopulation abundance vs DMSO median, subpopulation auxotrophic for LM; higher = larger share of this subpopulation than in DMSO controls; conditions: 10 µM; 24 h; SM minimal medium; subpopulation (auxotrophy): LM
Procedure, shortened: as §1

[9] = system: Saccharomyces cerevisiae BY4741 SeMeCo community; experiment: z-score of subpopulation abundance vs DMSO median, subpopulation auxotrophic for HM; higher = larger share of this subpopulation than in DMSO controls; conditions: 10 µM; 24 h; SM minimal medium; subpopulation (auxotrophy): HM
Procedure, shortened: as §1

[10] = system: Saccharomyces cerevisiae BY4741 SeMeCo community; experiment: z-score of subpopulation abundance vs DMSO median, subpopulation auxotrophic for UM; higher = larger share of this subpopulation than in DMSO controls; conditions: 10 µM; 24 h; SM minimal medium; subpopulation (auxotrophy): UM
Procedure, shortened: as §1

[11] = system: Saccharomyces cerevisiae BY4741 SeMeCo community; experiment: z-score of subpopulation abundance vs DMSO median, subpopulation auxotrophic for HL; higher = larger share of this subpopulation than in DMSO controls; conditions: 10 µM; 24 h; SM minimal medium; subpopulation (auxotrophy): HL
Procedure, shortened: as §1

[12] = system: Saccharomyces cerevisiae BY4741 SeMeCo community; experiment: z-score of subpopulation abundance vs DMSO median, subpopulation auxotrophic for HLU; higher = larger share of this subpopulation than in DMSO controls; conditions: 10 µM; 24 h; SM minimal medium; subpopulation (auxotrophy): HLU
Procedure, shortened: as §1

[13] = system: Saccharomyces cerevisiae BY4741 SeMeCo community; experiment: z-score of subpopulation abundance vs DMSO median, subpopulation auxotrophic for HLM; higher = larger share of this subpopulation than in DMSO controls; conditions: 10 µM; 24 h; SM minimal medium; subpopulation (auxotrophy): HLM
Procedure, shortened: as §1

[14] = system: Saccharomyces cerevisiae BY4741 SeMeCo community; experiment: z-score of subpopulation abundance vs DMSO median, subpopulation auxotrophic for HUM; higher = larger share of this subpopulation than in DMSO controls; conditions: 10 µM; 24 h; SM minimal medium; subpopulation (auxotrophy): HUM
Procedure, shortened: as §1

[15] = system: Saccharomyces cerevisiae BY4741 SeMeCo community; experiment: z-score of subpopulation abundance vs DMSO median, subpopulation auxotrophic for LUM; higher = larger share of this subpopulation than in DMSO controls; conditions: 10 µM; 24 h; SM minimal medium; subpopulation (auxotrophy): LUM
Procedure, shortened: as §1

[16] = system: Saccharomyces cerevisiae BY4741 SeMeCo community; experiment: z-score of subpopulation abundance vs DMSO median, subpopulation auxotrophic for HLUM; higher = larger share of this subpopulation than in DMSO controls; conditions: 10 µM; 24 h; SM minimal medium; subpopulation (auxotrophy): HLUM
Procedure, shortened: as §1

[17] = system: Saccharomyces cerevisiae BY4741 SeMeCo community; experiment: z-score of subpopulation abundance vs DMSO median, subpopulation auxotrophic for HU; higher = larger share of this subpopulation than in DMSO controls; conditions: 10 µM; 24 h; SM minimal medium; subpopulation (auxotrophy): HU
Procedure, shortened: as §1

Compound | mean cell size [1] | z-score of prototroph abundance [2] | z-score of subpopulation abundance [3] | z-score of subpopulation abundance [4] | z-score of subpopulation abundance [5] | z-score of subpopulation abundance [6] | z-score of subpopulation abundance [7] | z-score of subpopulation abundance [8] | z-score of subpopulation abundance [9] | z-score of subpopulation abundance [10] | z-score of subpopulation abundance [11] | z-score of subpopulation abundance [12] | z-score of subpopulation abundance [13] | z-score of subpopulation abundance [14] | z-score of subpopulation abundance [15] | z-score of subpopulation abundance [16] | z-score of subpopulation abundance [17]
COc1ccc2c(c1)c(CC(=O)OCC(=O)O)c(C)n2C(=O)c1ccc(Cl)cc1 [Acemetacin] | 12.45 ± 0.094 | -0.16 | 0.01 | -1.06 | -0.02 | 0.66 | 0.16 | -0.54 | 0.71 | 0.2 | 0.11 | -0.64 | -0.3 | 0.69 | -0.15 | -0.61 | 
CN1CC2c3ccccc3Oc3ccc(Cl)cc3C2C1 (stereo unspecified) [Asenapine maleate] | 12.34 ± 0.11 |  | -0.45 | 1.05 | -0.5 | -0.64 | 0.61 | 0.5 | -0.76 | -0.2 | 0.5 | 0.37 | -0.53 | 0.01 | 0.42 | 0.32 | 
COc1ccccc1OCC(O)CN1CCN(CC(=O)Nc2c(C)cccc2C)CC1 (stereo unspecified) [Ranolazine 2HCl] | 12.35 ± 0.013 | 0.5 | -0.08 | 0.24 | -0.29 | 0.04 | 0.35 | -0.74 | -0.18 | -0.16 |  | -0.68 | -0.72 | -0.12 | -0.47 | -0.5 | 
CN1CCC[C@@H]1Cc1c[nH]c2ccc(CCS(=O)(=O)c3ccccc3)cc12 [Eletriptan HBr] | 12.5 ± 0.44 | 0.55 | 0.9 | 0.61 |  | 0.1 | -1.12 | 0.75 | 0.08 |  | -0.15 | -0.54 | -0.5 | -0.47 | -1.48 | -0.74 | 
COC(=O)C1=C(C)NC(C)=C(C(=O)OC(C)(C)CN(C)CCC(c2ccccc2)c2ccccc2)C1c1cccc([N+](=O)[O-])c1 (stereo unspecified) [Lercanidipine] | 12.1 ± 0.16 | -0.62 | 0.27 | 1.24 | -0.86 | 2.07 | 0.17 | 0.9 | 0.81 | -0.89 | 2.31 | 0.93 | 1.04 | 0.23 | 0.13 |  | 0.16
NCCc1ccc(O)c(O)c1 [Dopamine HCl] | 12.4 ± 0.15 | 1.09 | -0.7 | -1.11 | -0.48 | -0.34 | -0.45 | -0.73 | -0.38 | -0.71 | -1.06 | -0.89 | -0.89 | -0.77 | -0.34 |  | -0.79
C[C@]12CCC(=O)C=C1[C@@H]1C[C@@H]1[C@H]1[C@@H]3[C@@H]4C[C@@H]4[C@@]4(CCC(=O)O4)[C@@]3(C)CC[C@@H]12 [Drospirenone] | 12.53 ± 0.089 | -0.22 | 0.59 | -0.08 | -0.17 | -0.17 | 0.11 | 1.26 | 0.03 | -0.14 | 0.14 | 0.26 | 0.31 | -0.41 | 0.85 | -0.05 | 
C/C(=C\C(=O)OCCCCCCCCC(=O)O)C[C@@H]1OC[C@H](C[C@@H]2O[C@H]2[C@@H](C)[C@H](C)O)[C@@H](O)[C@H]1O [Mupirocin calcium] | 12.2 ± 0.29 | -0.73 | -0.19 | -0.72 | 1.26 | 0.77 | 0.56 | -0.21 | 0.83 | 1.73 | -0.37 | 0.12 | -0.09 | 1.29 | 0.39 |  | 1.13
O=C(O)Cc1ccccc1Nc1c(Cl)cccc1Cl [Diclofenac Diethylamine] | 12.66 ± 0.1 | 2.27 | -0.07 | 0.07 | -1.34 | -1.31 | -0.75 | -0.51 | -0.49 | -1.81 | -1.1 | -0.36 | -0.26 | -1.96 |  | 0 | 
O=C1OC(CN2CCOCC2)CN1/N=C/c1ccc([N+](=O)[O-])o1 (stereo unspecified) [Furaltadone HCl] | 12.75 ± 0.12 | 0.34 | 0.83 | -0.94 | 0.25 | -0.56 | -0.14 | -0.57 | 0.11 | 0.47 |  | -0.79 | -0.4 | -0.1 | -0.33 |  | -0.63
CC/C=C(\C(=O)N[C@@H]1C(=O)N2C(C(=O)OCOC(=O)C(C)(C)C)=C(COC(N)=O)CS[C@H]12)c1csc(N)n1 [Cefcapene Pivoxil Hydrochloride] | 12.3 ± 0.31 | -1.27 | 0.11 | 0.38 | 0.38 | 1.15 | 0.9 | 0.55 |  | 0.67 | 0.18 | -0.22 | 0.64 | 1.18 | 0.63 | 0.1 | 1
Cc1cc(C)nc(NS(=O)(=O)c2ccc(N)cc2)n1 [Sulfamethazine Sodium Salt] | 12.28 ± 0.095 |  | -1.42 | 0.3 | -0.43 | 0.36 | -0.11 | -0.63 | -0.79 | -0.8 | -0.24 | -0.28 | -0.15 | -0.93 | -0.01 |  | 0.05
C[C@H](Nc1ncnc2nc[nH]c12)c1cc2cccc(Cl)c2c(=O)n1-c1ccccc1 [Duvelisib (IPI-145, INK1197)] | 12.37 ± 0.1 | -0.55 | -0.39 | 1.3 | 0.89 | 0.93 | 1.28 | 0.42 |  | -0.3 | 0.33 | 0.95 | 0.18 | -0.67 | 0.56 | 0.98 | -0.03
CC(=O)OCC1=C(C(=O)O)N2C(=O)[C@@H](NC(=O)CSc3ccncc3)[C@H]2SC1 [Cephapirin Benzathine] | 12.7 ± 0.17 | -0.46 | -0.98 | -0.54 | 1.05 | 1.45 | 0.44 | 0.09 | 0.66 | -0.24 | 0.48 | 0.25 | 0.47 | 0.27 | -0.22 |  | 

Reference: the supplement of paper PMC8975748
